From PubChem BioAssay (NCATS)
Results filed as inconclusive are left out. The source made the active and inactive calls. Calls follow the shape of the dose curve; as a rule, active = well fitted curve in the direction sought with a large enough effect; inconclusive = small, poorly fitted or top-dose-only effect, or another doubt; inactive = no such curve, though single readings can be large; an effect the other way counts as inactive or inconclusive.

What was measured:
[1] = qHTS of pediatric cancer cell lines to identify multiple opportunities for drug repurposing: Primary screen for TC32 cells (AID 1347089); conditions: TC32 Ewing sarcoma viability, CellTiter-Glo luminescence, 48 h; series mostly up to 45.8 µM; also: nearly all actives have a fitted effect of over 60% in size
Method in brief: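 In the primary qHTS, MIPE compounds were tested at 11 concentrations (0.78 nM to 46 µM) and NPC compounds at 8 (0.59 nM to 46 µM) on TC32 cells for 48 h. CellTiter-Glo luminescence gave viability.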

[2] = qHTS of pediatric cancer cell lines to identify multiple opportunities for drug repurposing: Primary screen for DAOY cells (AID 1347090); conditions: DAOY medulloblastoma viability, CellTiter-Glo luminescence, 48 h; series mostly up to 46 µM; also: nearly all actives have a fitted effect of over 55% in size
Method in brief: (§1)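 Viability measured as metabolically active cells via CellTiter-Glo luminescence following 48 hours of compound exposure, 11-point dilutions in confirmatory testing. 500-1,000 cells/well plated 5 hours before dosing; controls were DMSO and 2.3 µM bortezomib.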

[3] = qHTS of pediatric cancer cell lines to identify multiple opportunities for drug repurposing: Primary screen for SJ-GBM2 cells (AID 1347091); conditions: SJ-GBM2 viability, CellTiter-Glo luminescence, 48 h; series mostly up to 46 µM
Method in brief: as §1

[4] = qHTS of pediatric cancer cell lines to identify multiple opportunities for drug repurposing: Primary screen for A673 cells (AID 1347092); conditions: A673 Ewing sarcoma viability, CellTiter-Glo ATP luminescence, 48 h; series mostly up to 46 µM; also: nearly all actives have a fitted effect of over 45% in size
Method in brief: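 48 h compound exposure, A673, 500-1,000 cells/well, 37 degrees C/5% CO2. MIPE: 11-point, 0.78 nM-46 µM; NPC: 8-point, 0.59 nM-46 µM (final). Readout CellTiter-Glo luminescence after 15 min RT.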

[5] = qHTS of pediatric cancer cell lines to identify multiple opportunities for drug repurposing: Primary screen for SK-N-MC cells (AID 1347093); conditions: SK-N-MC viability, CellTiter-Glo luminescence, 48 h; series mostly up to 46 µM
Method in brief: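 Metabolically active cells were quantified by ATP-dependent luminescence (CellTiter-Glo, 15 min at room temperature) following 48 h treatment. Cells had been plated at 500-1,000 per well and settled for 5 h beforehand.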

[6] = qHTS of pediatric cancer cell lines to identify multiple opportunities for drug repurposing: Primary screen for BT-37 cells (AID 1347094); conditions: BT-37 viability, CellTiter-Glo luminescence, 48 h; series mostly up to 57.3 µM
Method in brief: (§2)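 ATP-based luminescence (CellTiter-Glo) quantifies viability after a 48-hour exposure. Compounds are dosed across 8 or 11 final concentrations; DMSO and 2.3 µM bortezomib serve as controls.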

[7] = qHTS of pediatric cancer cell lines to identify multiple opportunities for drug repurposing: Primary screen for U-2 OS cells (AID 1347096); conditions: U-2 OS viability, CellTiter-Glo luminescence, 48 h; series mostly up to 46 µM; also: nearly all actives have a fitted effect of over 50% in size
Method in brief: (§3)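 Viability after 48 h compound treatment at 37C, 500-1,000 cells/well, read as ATP luminescence with CellTiter-Glo. Primary screens used 11-point (MIPE, 0.78 nM-46 µM) or 8-point (NPC, 0.59 nM-46 µM) final concentrations; follow-up screens used 11-point dilutions.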

[8] = qHTS of pediatric cancer cell lines to identify multiple opportunities for drug repurposing: Primary screen for SK-N-SH cells (AID 1347098); conditions: SK-N-SH viability, CellTiter-Glo luminescence, 48 h; series mostly up to 57 µM;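 also: DMSO served as neutral control and bortezomib at 2.3 µM as positive control; nearly all actives have a fitted effect of over 65% in size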
Method in brief: (§4)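 Cells (500-1,000/well) rested 5 h, then received compounds for 48 h; metabolically active cells were measured by CellTiter-Glo luminescence. Final concentrations spanned up to 46 µM (MIPE, 11-point) or 0.59 nM-46 µM (NPC, 8-point) in primary screens, 11-point in follow-ups.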

[9] = qHTS of pediatric cancer cell lines to identify multiple opportunities for drug repurposing: Primary screen for NB1643 cells (AID 1347099); conditions: NB1643 neuroblastoma viability, CellTiter-Glo luminescence, 48 h; series mostly up to 46 µM; also: nearly all actives have a fitted effect of over 50% in size
Method in brief: as §2

[10] = qHTS of pediatric cancer cell lines to identify multiple opportunities for drug repurposing: Primary screen for LAN-5 cells (AID 1347100); conditions: LAN-5 neuroblastoma viability, CellTiter-Glo luminescence, 48 h; series mostly up to 46 µM
Method in brief: as §3

[11] = qHTS of pediatric cancer cell lines to identify multiple opportunities for drug repurposing: Primary screen for BT-12 cells (AID 1347101); conditions: BT-12 viability, CellTiter-Glo luminescence, 48 h; series mostly up to 57.3 µM; also: nearly all actives have a fitted effect of over 25% in size
Method in brief: as §4

[12] = qHTS of pediatric cancer cell lines to identify multiple opportunities for drug repurposing: Primary screen for Rh18 cells (AID 1347102); conditions: Rh18 rhabdomyosarcoma viability, CellTiter-Glo luminescence, 48 h; series mostly up to 46 µM; also: nearly all actives have a fitted effect of over 65% in size
Method in brief: as §3

[13] = qHTS of pediatric cancer cell lines to identify multiple opportunities for drug repurposing: Primary screen for OHS-50 cells (AID 1347103); conditions: OHS-50 osteosarcoma viability, CellTiter-Glo luminescence, 48 h; series mostly up to 57.3 µM; also: nearly all actives have a fitted effect of over 40% in size
Method in brief: as §4

[14] = qHTS of pediatric cancer cell lines to identify multiple opportunities for drug repurposing: Primary screen for RD cells (AID 1347104); conditions: RD rhabdomyosarcoma viability, CellTiter-Glo luminescence, 48 h; series mostly up to 46 µM; also: nearly all actives have a fitted effect of over 55% in size
Method in brief: as §2

[15] = qHTS of pediatric cancer cell lines to identify multiple opportunities for drug repurposing: Primary screen for NB-EBc1 cells (AID 1347095); conditions: NB-EBc1 neuroblastoma viability, CellTiter-Glo luminescence, 48 h; series mostly up to 46 µM
Method in brief: as §2

[16] = qHTS of pediatric cancer cell lines to identify multiple opportunities for drug repurposing: Primary screen for Saos-2 cells (AID 1347097); conditions: Saos-2 viability, CellTiter-Glo ATP luminescence, 48 h; series mostly up to 46 µM; also: nearly all actives have a fitted effect of over 40% in size
Method in brief: as §2

Measured: Potency

OC[C@H]1O[C@@H](Oc2ccc(O)cc2)[C@H](O)[C@@H](O)[C@@H]1O
not listed: [15] | [16]
inactive: all other assays above

NC(=S)N/N=C/c1cccnc1
not listed: [6]
inactive: all other assays above

CC(C)Cc1ccc(CC(=O)O)cc1
not listed: [8] | [16]
inactive: all other assays above

Cc1cccc(C)c1NC(=O)c1ccccc1C(=O)O
not listed: [13] | [15] | [16]
inactive: all other assays above

CN(C)CCN1C(=O)c2ccccc2N(C)c2ccccc21
not listed: [15]
inactive: all other assays above

O=C1C(=O)c2ccccc2C(O)=C1C1CCC(c2ccc(Cl)cc2)CC1 (stereo unspecified)
not listed: [15] | [16]
inactive: all other assays above

CC1(C)OC[C@@H]2O[C@@]3(C(=O)O)OC(C)(C)O[C@H]3[C@@H]2O1
not listed: [6] | [15]
inactive: all other assays above

COc1ccc(C(=O)c2ccccc2O)c(O)c1
not listed: [5] | [8] | [13] | [16]
inactive: all other assays above

COc1ccc(S(=O)(=O)N2c3ccc(Cl)cc3[C@@](O)(c3ccccc3Cl)[C@H]2C(=O)N2CCC[C@@H]2C(N)=O)cc1OC
not listed: [5] | [11] | [16]
inactive: all other assays above

c1ccc(CC2=NCCN2)cc1
not listed: [5] | [9] | [16]
inactive: all other assays above

O=C(O)CCc1nc2ccccc2[nH]1
not listed: [6] | [8] | [15] | [16]
inactive: all other assays above

CC(=C(CCOC(=O)C(C)C)SSC(CCOC(=O)C(C)C)=C(C)N(C=O)Cc1cnc(C)nc1N)N(C=O)Cc1cnc(C)nc1N
not listed: [5]
inactive: all other assays above

N#CCC(=O)NN
not listed: [5] | [9] | [13]
inactive: all other assays above

CC(=O)Nc1ccc(OCC(O)CNC(C)C)cc1 (stereo unspecified)
not listed: [5] | [8] | [9] | [11]
inactive: all other assays above

CC[N+](C)(CC)CCOC(=O)C(O)(c1ccccc1)C1CCCCC1 (stereo unspecified)
not listed: [5] | [11]
inactive: all other assays above

O=[N+]([O-])c1cccc(S(=O)(=O)NCCNS(=O)(=O)c2cccc([N+](=O)[O-])c2)c1
not listed: [6] | [11] | [13] | [15] | [16]
inactive: all other assays above

CCN(CC)CCNC(=O)COc1ccc(OC)cc1
not listed: [5]
inactive: all other assays above

CC(C)(C)CC(C)(C)c1ccc(O)c(-n2nc3ccccc3n2)c1
not listed: [5] | [13] | [15]
inactive: all other assays above

Nc1ccc(C(=O)NCC(=O)O)cc1
not listed: [5] | [13]
inactive: all other assays above
